# Assay results reported in the supplement of paper PMC6555819.
# How the values were obtained:
# Test in all cases: PBM binding z-score (relative to random genomic background probes); higher = stronger binding; sequences stand for … in GC…GCGATTGACAGCGTAGAATGAAGG
# [1] = tested on: PPARg:RXRa DBDmut IVT, anti-RXR (DBD mutation: RXRa K156A/R161A, NR concentration 270 nM, RXRa partner concentration 90 nM)
# Outline: (§1)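 Custom Agilent 4×180K protein-binding microarrays carried double-stranded probes, each with a 34-nt variable region. These regions held direct-repeat seeds, single-nucleotide variants, half-site ablations and random human genomic background sequences. Ligand-free nuclear receptor dimers were incubated on the arrays for 1 h, antibodies against each partner (one per run) detected binding, and scanned fluorescence was regression-normalized. Binding z-scores take the random background probes as reference.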
# [2] = tested on: PPARg:RXRa IVT, anti-PPARg (NR concentration 270 nM, RXRa partner concentration 90 nM)
# Outline: as §1
# [3] = tested on: PPARg DBDmut:RXRa IVT, anti-PPARg (DBD mutation: PPARg1 K132A/R137A, NR concentration 270 nM, RXRa partner concentration 90 nM)
# Outline: as §1
# [4] = tested on: PPARg DBDmut IVT, anti-PPARg (DBD mutation: PPARg1 K132A/R137A, NR concentration 270 nM)
# Outline: as §1
# [5] = tested on: PPARg homodimer (NR concentration 180 nM)
# Outline: as §1
# [6] = tested on: PXR:RXRa (NR concentration 270 nM, RXRa partner concentration 90 nM)
# Outline: as §1
# [7] = tested on: PXR homodimer (NR concentration 270 nM)
# Outline: as §1
# [8] = tested on: RARa:RXR (NR concentration 270 nM, RXRa partner concentration 90 nM)
# Outline: as §1
# [9] = tested on: RARa homodimer (NR concentration 270 nM)
# Outline: as §1
# [10] = tested on: RARb:RXRa (NR concentration 270 nM, RXRa partner concentration 90 nM)
# Outline: as §1
Sequence,PBM binding z-score [1],PBM binding z-score [2],PBM binding z-score [3],PBM binding z-score [4],PBM binding z-score [5],PBM binding z-score [6],PBM binding z-score [7],PBM binding z-score [8],PBM binding z-score [9],PBM binding z-score [10]
CGAACCAGGGCATGAGTTGATAGCAAATGCCGAT,2.9,2.29,-0.69,0.106,0.228,-0.0525,-0.0221,-0.0885,-0.263,1.02
CCTAGCAGGCCAATCTGAGTCACTCAAGGCTTGA,1.42,0.0725,-1.14,-1.49,0.0523,-0.832,-0.519,-0.853,-0.569,-0.0528
TAGCCTAGGTCATATCGGGCCAGTATACGCTATA,1.18,2.19,0.112,0.0699,0.54,2.18,0.0831,1.92,-0.618,3.37
AGTCAAAGTTTAGGACGAGGTAACGTAAAGCACG,-0.369,0.311,0.476,0.0826,0.281,0.168,-0.0643,0.219,0.258,1.41
TCTTGTAGATCAAGCAGGTTAACAAAGCCTGAGT,1.57,0.741,0.45,0.44,0.0405,0.699,0.326,0.629,-0.263,0.298
TCGAGTAGGTTACAAATGGGGCATTCAGCTTTCT,3.56,3.01,0.207,-0.201,0.131,0.0276,-0.499,0.475,0.267,0.54
CCTATTAGTTGACCGTAAGGGCAACCGAAGCTCG,0.0924,0.672,0.0839,-0.0421,1.63,0.919,0.939,1.35,1.56,1.91
AGTATTAGTTGAGACGAGGGCAACCGATAGGTTG,-0.068,0.769,0.458,0.336,0.923,1.63,0.87,1.01,1.25,1.2
AGAATGTGGTTATTAAGATCAGGGAATTGCGGTC,0.321,0.232,0.301,1.09,1.35,-0.0244,0.763,0.105,1.37,0.11
TCATATAGGTAAAGGTGAGAGTCGAACGATATGA,4.15,4,1.24,1.62,0.906,0.649,0.0264,1.29,0.387,1.69
TCTCGGAGGACATGAAAGGTCAGAGCTCGACATC,2.04,1.1,-0.0886,-0.561,2.54,3.59,0.0503,3.72,0.458,3.99
CCTATAAGTTGACCATAAGGGCAACCGAAGCTCG,0.357,0.771,0.17,-0.0168,1.61,0.964,0.7,1.23,1.27,1.8
GCAGACAGGTGAAACGCGGGTAACTCAGGGTGGC,1.2,0.724,-0.459,-1.01,-0.647,-0.0302,-0.747,0.318,-0.909,0.691
ATCTCTAGATAAAGATAGTTCAGTGAATGCAAAT,-0.378,-0.22,0.441,0.839,0.626,0.206,0.643,0.29,0.981,0.124
CAAACTAGATCAAGGTCAAAGTCGGTTTGTGCCA,3.37,3.93,1.86,-0.496,1.73,4.01,1.98,3.96,0.755,3.92
TAGCCTAGGTCAGATCGGGCCACTATACGCTATA,0.727,1.46,-0.3,-0.905,0.204,1.73,-0.326,1.39,-0.348,3.01
CCTACTGGGCCATTCAGAGATCATTGATCATATG,4.48,3.51,0.0285,0.282,-0.3,-0.546,-0.622,-0.523,0.13,0.0331
AGAATGAGGTTACCAAAGATCAGGGATACGCTTG,3.77,3.44,1.54,0.614,0.494,1.38,-0.284,2.04,0.01,1.98
AGAATGAGGTTACCAAAGATCGGGGAAACGCTTG,4.19,3.16,0.767,-0.00143,0.441,1.3,-0.247,1.86,-0.246,2.09
CAAACTAGGTCACCGGAAGGTCAAAATCCGCATG,8.74,9.07,7.15,5.58,9.41,5.86,1.73,7.2,3.23,5.11
TCTAGTTGGTCACGGAGGTCGCACACGACGGGTA,2.12,2.88,0.487,0.825,1.19,1.79,-0.0843,1.63,0.349,2.47
TCGAGTAGGTTAGTCGGGGGATTCAGCCAACATA,2.61,3.13,3.86,5.11,0.49,0.855,0.0667,0.615,0.264,0.779

Sequence,PBM binding z-score [1],PBM binding z-score [2],PBM binding z-score [3],PBM binding z-score [4],PBM binding z-score [5],PBM binding z-score [6],PBM binding z-score [7],PBM binding z-score [8],PBM binding z-score [9],PBM binding z-score [10]
GGACCAAGGTGAATAGGTCGTTGATGAGTAGGCG,1.58,2.18,-0.0535,-0.223,1.34,0.838,0.241,1.74,0.177,2.06
TCTAGTTGGTCAAAGCTCACACACTCGAAATGCG,2.36,1.86,0.492,0.777,1.1,0.532,-0.0371,0.758,0.56,1.01
CAATCTAGGTCAAGGTCAAAGTCGGTTTGTGCCA,8.63,8.84,5.16,1.26,4.33,5.3,1.93,5.63,1.12,4.9
TAACCTAGGTCATTGGGCCAGTATAGTACGCATC,4.7,5.03,1.2,0.368,1.68,2.09,0.379,2.92,0.714,3.88
TCATATAGGTAATTGCTAGGTGAAAGTCCGATCT,4.13,2.91,0.632,1.27,0.408,0.515,0.224,0.757,0.784,0.345
TCTTGTACATCAAGCAGGTTAAGAAAGCCTGAGT,1.65,0.61,0.553,1.57,0.286,0.6,0.247,0.598,-0.095,0.538
ACTAGCAGTCCAAGGGTCACTCAAGATTAGTCCG,-0.304,1.77,0.198,-0.0845,1.69,3.03,0.168,3.39,-0.132,3.35
GCGTATAGGTAATACAAGGTGAAAGTCCGATTGT,1.36,1.33,0.339,-0.802,0.129,0.699,-0.0902,1.12,0.521,0.576
TCTGCTAGGTCTGTTGGTCAGCTAACGAGCTGCC,0.324,0.208,0.17,0.0841,-1.76,-0.467,-0.379,-0.461,-1.79,0.107
TAGCCTAGGTCATGCGGGCCGGTATAGTGTCGGC,1.61,2.8,-0.135,-0.829,1.05,1.04,-0.496,2.14,-0.545,3.61
TAGCCTAGGTCATTGGGCCAGTAGAGTACGCATC,2.83,3.89,-0.36,-0.247,0.811,1.57,-0.0607,2.13,-0.3,3.54
GATACAGGGTCAGCTAGAGCCCAGAGTATGGAAA,0.771,2.13,-0.422,-0.697,1.06,1.83,-0.197,2.74,-0.316,3.81
CAAACAGGGTCAGCTAGGCCAGAGTAGGGACGGC,2.12,2.9,0.368,0.041,1.74,2.42,0.185,3.18,0.11,3.96
TCTTGTAGATCAACAGGAGGTTAAGACAGATCGA,1.59,0.984,0.978,0.46,-0.0911,0.727,-0.273,0.694,0.154,0.534
AGAATGAGGTTAAGATCAGGTAAACAGAATACAT,2.37,2.93,1.7,0.933,0.782,1.52,0.259,2.3,0.662,1.98
CGTCCAAGGTCATAGGAGGTCCGTGAAGACAGAT,3.08,3.47,0.84,0.63,3.87,4.93,1.26,4.68,1.62,5.04
ATACCATGGTGATCGTGAGGTCGTTGATACTAAC,-0.0684,0.0915,-0.0138,0.737,0.319,1.75,1.17,1.27,-0.088,0.235
CAAACTAAGTCAAAGGTCAAAGTCGAGCCAACCA,3.49,6.79,1.69,2.86,5.3,6.14,2.15,7.85,3.31,4.95
CAAACTAGGTCCCCGGAAGGTCAAAGTCCGCATG,4,4.13,0.31,0.647,3.1,3.72,1.36,3.99,0.686,3.24
GGAACGAAGGCAAAGTTGATAGCATCTGTCGACG,-0.211,0.452,-0.0938,0.0461,-0.879,-0.707,-0.569,-0.458,-0.886,-0.337
CGTCCAAGTTCAAGGTAACGTAACAGAAAGCAGC,0.65,0.654,0.76,0.315,1.63,2.73,1.61,1.95,0.657,3.36
ACTAGTTAGTCAGCTGAGGTCACACACAATTCGG,0.771,2.31,0.856,0.622,2.26,5.14,1.6,5.01,1.35,3.3
